Assay results as given in the supplement of paper PMC8285479.
Where a name gives a salt, the structure may show the parent alone. ± gives the standard deviation of the averaged measurements. In all, about 1,900 compounds were measured (“normalised cell viability (NPI; 0 = phenylarsine oxide control, 1 = DMSO control)”: median about 1, lowest 2% from about 0.039 on). What follows is part of a selection rich in the lowest values, with near analogues and random picks from the rest.

Test system: NCI-H1944
Assay: normalised cell viability (NPI; 0 = phenylarsine oxide control, 1 = DMSO control) (fraction of DMSO control); NCI-H1944 is a non-small cell lung cancer line; higher = more viable cells (less compound toxicity)
Settings: 6 days
[1] = glucocorticoid arm: hydrocortisone 2.75 uM co-treatment, compound 1 µM
[2] = glucocorticoid arm: hydrocortisone 2.75 uM co-treatment, compound 5 µM
[3] = glucocorticoid arm: hydrocortisone 2.75 uM pre-treated 2 days and continued, compound 1 µM
[4] = glucocorticoid arm: hydrocortisone 2.75 uM pre-treated 2 days and continued, compound 5 µM
[5] = glucocorticoid arm: vehicle, compound 1 µM
[6] = glucocorticoid arm: vehicle, compound 5 µM
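Note: CTB read-out in 384-well plates, triplicate wells, NPI normalised per plate against 1 µM phenylarsine oxide (0) and 0.1% DMSO (1) controls.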

SMILES | normalised cell viability [1] | normalised cell viability [2] | normalised cell viability [3] | normalised cell viability [4] | normalised cell viability [5] | normalised cell viability [6]
CCCCC1(C2CCCC2)Cc2cc(OCC(=O)O)c(Cl)c(Cl)c2C1=O (stereo in doubt) [R(+)-Butylindazone] | 0.9903 ± 0.0064 | 0.958 ± 0.011 | 0.988 ± 0.01 | 0.965 ± 0.028 | 0.983 ± 0.006 | 0.9887 ± 0.004
O=C1NC(=O)/C(=C/c2ccc3nccc(-c4ccncc4)c3c2)S1 | 0.697 ± 0.026 | 0.836 ± 0.011 | 0.73 ± 0.039 | 0.848 ± 0.026 | 0.886 ± 0.023 | 0.932 ± 0.027
O=C1NCCc2[nH]c(-c3ccncc3)cc21 | 1.02 ± 0.015 | 0.0894 ± 0.0076 | 0.9933 ± 0.0072 | 0.145 ± 0.006 | 0.916 ± 0.016 | 0.0151 ± 0.0021
Cc1[nH]c(=O)c(C#N)cc1-c1ccncc1 [Milrinone] | 0.996 ± 0.013 | 1.001 ± 0.0083 | 0.998 ± 0.0035 | 1.05 ± 0.081 | 0.9903 ± 0.009 | 0.993 ± 0.015
CCCCCCCCCCCCCCCCCC(=O)OC(CC(=O)O)C[N+](C)(C)C (racemic) [DL-Stearoylcarnitine chloride] | 0.9967 ± 0.0042 | 0.906 ± 0.03 | 1.01 ± 0.019 | 0.993 ± 0.0017 | 1.013 ± 0.0058 | 0.99967 ± 0.00058
CNc1ncnc2c1ncn2[C@H]1C[C@H](OP(=O)(O)O)[C@@H](COP(=O)(O)O)O1 | 0.991 ± 0.0056 | 0.987 ± 0.029 | 1 ± 0.016 | 0.981 ± 0.027 | 0.996 ± 0.0061 | 0.9943 ± 0.0047
C[C@H](O)[C@H](O)[C@H]1CNc2nc(N)[nH]c(=O)c2N1 [(6R)-5,6,7,8-Tetrahydro-L-biopterin dihydrochloride] | 1.02 ± 0.011 | 1.01 ± 0.026 | 0.923 ± 0.18 | 1.001 ± 0.009 | 1.02 ± 0.01 | 1.02
CN1CCc2c(cc(O)c(O)c2Cl)C(c2cccc(Cl)c2)C1 (centres undefined) | 1.006 ± 0.0063 | 1.03 ± 0.03 | 1.01 ± 0.039 | 1.017 ± 0.0058 | 1 | 1.013 ± 0.0058
CCC(=O)Nc1cccc(Oc2nc(Nc3ccc(N4CCN(C)CC4)cc3OC)ncc2Cl)c1 | 1.07 ± 0.017 | 1.11 ± 0.01 | 1.057 ± 0.0058 | 1.07 ± 0.035 | 1 ± 0.011 | 1.01 ± 0.01
CN1CCN(c2ccc(OC(F)(F)F)c(Nc3ncc4c(n3)-c3c(c(C(N)=O)nn3CCO)CC4)c2)CC1 | 0.183 ± 0.025 | 0.146 ± 0.02 | 0.428 ± 0.025 | 0.556 ± 0.069 | 0.0347 ± 0.0042 | 0.0361 ± 0.0086
CNC(=O)c1nn(C)c2c1C(C)(C)Cc1cnc(Nc3ccc(N4CCN(C)CC4)cc3)nc1-2 | 0.485 ± 0.019 | 0.306 ± 0.002 | 0.549 ± 0.019 | 0.424 ± 0.013 | 0.282 ± 0.0098 | 0.126 ± 0.0072
OCCn1cc(-c2cnc3nnn(Cc4ccc5ncccc5c4)c3n2)cn1 | 1 ± 0.01 | 1.02 ± 0.026 | 1.02 ± 0.015 | 1.02 ± 0.052 | 1.01 ± 0.011 | 1.02 ± 0.015
Cc1c(NC(=O)c2ccc(C(C)(C)C)cc2)cccc1-c1cn(C)c(=O)c(Nc2ccc(C(=O)N3CCOCC3)cc2)n1 | 1.017 ± 0.0058 | 1.03 ± 0.032 | 1.007 ± 0.0058 | 0.987 ± 0.022 | 1 ± 0.0087 | 1.006 ± 0.0063
CN1C2CCC1CC(NC(=O)c1nn(C)c3ccccc13)C2 (centres undefined) [LY-278,584 maleate] | 0.9863 ± 0.0067 | 0.977 ± 0.033 | 0.9957 ± 0.0075 | 1.03 ± 0.085 | 0.9753 ± 0.0051 | 0.9783 ± 0.0091
